Test [1] can be described thus: compound effects on differentiated 3T3-L1 adipocyte viability – cell-based, 3T3-L1 adipocytes, calcein-AM fluorescence, 48 h, basal, profiling panel (AID 1163). As to conditions: 3T3-L1 adipocytes viability, higher = more signal.
Test [2] can be described thus: compound effects on hepatocellular carcinoma cell viability – HepG2, calcein-AM fluorescence, 48 h, basal, profiling panel (AID 1164). The note with it: higher = more signal.
A short description of test [3]: compound effects on multiple myeloma cell viability – MM1S, calcein-AM fluorescence, 48 h, basal, profiling panel (AID 1165). As to conditions: higher = more signal.
Test [4] can be described thus: calcein-AM signal in unstimulated myeloma cells – cell-based, calcein-AM fluorescence, 48 h, PK04 Diversity Set, profiling panel (AID 1166).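 Further: cells grown under basal conditions without added stimulus.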 The note with it: RPMI8226 myeloma viability, higher = more signal.
Test [5] in a line: JC-1 mitochondrial signal, unstimulated HepG2 cells – cell-based, JC-1 fluorescence, 24 h, 100 nL compound, profiling panel (AID 1167). The note with it: HepG2 mitochondrial potential, higher = more signal.
The nature of test [6]: JC-1 mitochondrial signal, unstimulated adipocytes – cell-based, JC-1 fluorescence, 3T3-L1 adipocytes, 24 h, 100 nL compound, profiling panel (AID 1168). The note with it: JC-1 mitochondrial fluorescence, higher = more signal, called active from +8 up or from −8 down.
Test [7] can be described thus: JC-1 mitochondrial signal, unstimulated myeloma cells – cell-based, JC-1 fluorescence, RPMI8226, 24 h, 100 nL compound, profiling panel (AID 1169). As to conditions: JC-1 mitochondrial potential fluorescence, higher = more signal.
Test [8] in a line: JC-1 mitochondrial signal, unstimulated MM1S myeloma – cell-based, JC-1 fluorescence, 24 h, 100 nL compound, profiling panel (AID 1170). The note with it: MM1S mitochondrial potential, higher = more signal.
Test [9] in a line: resazurin metabolic signal in A549 cells – cell-based, resazurin fluorescence, 24 h, PK04 Diversity Set, profiling panel (AID 1171). The note with it: A549 viability, higher = more signal, called active from +8 up or from −8 down.
Test [10] is described as follows: resazurin metabolic signal in HepG2 cells – cell-based, resazurin fluorescence, 24 h, PK04 Diversity Set, profiling panel (AID 1172). The note with it: HepG2 viability, higher = more signal. In general terms: Alamar Blue is a resazurin reagent that responds to reducing activity.
Test [11] can be described thus: budding yeast growth changes without added modifier – OD600, strain BY4716, 24 h, basal condition, primary screen (AID 1173). As to conditions: S. cerevisiae BY4716 growth, OD600, 24 h; higher = more signal, called active from +8 up or from −8 down.
Test [12] in a line: viability profiling in MM1S myeloma cells – cell-based, resazurin fluorescence, basal, 24 h, PK04 Diversity Set, profiling panel (AID 1174). As to conditions: higher = more signal, called active from +8 up or from −8 down.
For test [13], the target named is Dihydroorotate dehydrogenase (quinone), mitochondrial (Plasmodium falciparum (isolate 3D7)) (UniProt Q08210). The experiment in a line: inhibition of P. falciparum DHODH – biochemical, C-terminal His tag, absorbance 600 nm, primary screen (AID 1175).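 Further: recombinant parasite enzyme with a five histidine tag at its C terminus.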 As to conditions: PfDHODH enzyme, DCIP absorbance 600 nm; higher = more signal, called active from +8 up or from −8 down.

The nature of test [14]: growth modulation of vineyard yeast isolate – strain RM11-1a, OD600, basal, 24 h, primary screen (AID 1177).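 Further: cultures grown under basal conditions with no added stressor.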 The note with it: S. cerevisiae RM11-1a growth, OD600, 24 h; higher = more signal, called active from +8 up or from −8 down.
The nature of test [15]: growth of efflux-deficient E. coli DRC39 – strain DRC39, OD650, 24 h, E. coli filamentation inducers, primary screen (AID 1178).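 Further: growth measured as culture turbidity by optical density at 650 nm.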 The note with it: E. coli DRC39 acrAB, higher = more signal, called active from +8 up or from −8 down.
Test [16] is described as follows: growth of efflux-deficient E. coli DRC39 – strain DRC39, OD650, 48 h, E. coli filamentation inducers, primary screen (AID 1179).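 Further: screen aims at cell division blockers that make cells filament.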 The note with it: E. coli DRC39 delta-acrAB growth, higher = more signal, called active from +8 up or from −8 down.
Test [17] in a line: viability profiling in RPMI8226 myeloma cells – cell-based, resazurin fluorescence, basal, 24 h, PK04 Diversity Set, profiling panel (AID 1180).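 Further: RPMI8826 multiple myeloma cell line at 5000 cells per well.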 The note with it: higher = more signal.
Test [18] has as its target E3 ubiquitin-protein ligase XIAP (Homo sapiens) (UniProt P98170). In words: small molecules binding XIAP protein – biophysical, small-molecule microarray, fluorescence 635 nm, primary screen (AID 1181).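 Further: score merges 667 nm emission and signal to noise over triplicate slides.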 The note with it: higher = more signal.
The test system of test [19] is XIP peptide (Xip251-270) binding. In words: XIP fragment 251-270 binding compounds – biochemical, small-molecule microarray, fluorescence 635/667 nm, 0.1 µg/mL protein, primary screen (AID 1182). The note with it: fluorescent protein binding, 635 nm, higher = more signal, called active from +8 up or from −8 down.
The next test has as its system XIP peptide (Xip251-270). The experiment in a line: compounds binding XIP fragment 251-270 – biochemical, small-molecule microarray, fluorescence 635/667 nm, 0.5 µg/mL protein, primary screen (AID 1183). As to conditions: fluorescence 635 nm, higher = more signal.

Calls of active or inactive are those of the source.

Chain of Dihydroorotate dehydrogenase (quinone), mitochondrial (Plasmodium falciparum (isolate 3D7)) (Q08210 whole entry, looked up): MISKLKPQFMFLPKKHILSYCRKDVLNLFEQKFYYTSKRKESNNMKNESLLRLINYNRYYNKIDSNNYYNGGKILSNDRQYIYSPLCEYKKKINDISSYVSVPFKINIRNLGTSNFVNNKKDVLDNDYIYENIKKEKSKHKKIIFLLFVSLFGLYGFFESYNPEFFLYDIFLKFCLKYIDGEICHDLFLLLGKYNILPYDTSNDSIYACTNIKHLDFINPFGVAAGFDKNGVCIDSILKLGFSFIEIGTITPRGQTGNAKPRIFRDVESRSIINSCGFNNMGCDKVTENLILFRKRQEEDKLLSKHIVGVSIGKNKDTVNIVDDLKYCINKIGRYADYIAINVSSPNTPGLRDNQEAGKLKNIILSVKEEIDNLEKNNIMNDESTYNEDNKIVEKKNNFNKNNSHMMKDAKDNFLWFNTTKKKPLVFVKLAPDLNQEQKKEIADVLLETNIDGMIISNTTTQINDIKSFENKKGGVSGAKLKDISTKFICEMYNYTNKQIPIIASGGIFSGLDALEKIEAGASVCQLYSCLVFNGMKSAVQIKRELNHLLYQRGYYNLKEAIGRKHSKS
Chain of E3 ubiquitin-protein ligase XIAP (Homo sapiens) (P98170 whole entry, looked up, the tested form may be a part): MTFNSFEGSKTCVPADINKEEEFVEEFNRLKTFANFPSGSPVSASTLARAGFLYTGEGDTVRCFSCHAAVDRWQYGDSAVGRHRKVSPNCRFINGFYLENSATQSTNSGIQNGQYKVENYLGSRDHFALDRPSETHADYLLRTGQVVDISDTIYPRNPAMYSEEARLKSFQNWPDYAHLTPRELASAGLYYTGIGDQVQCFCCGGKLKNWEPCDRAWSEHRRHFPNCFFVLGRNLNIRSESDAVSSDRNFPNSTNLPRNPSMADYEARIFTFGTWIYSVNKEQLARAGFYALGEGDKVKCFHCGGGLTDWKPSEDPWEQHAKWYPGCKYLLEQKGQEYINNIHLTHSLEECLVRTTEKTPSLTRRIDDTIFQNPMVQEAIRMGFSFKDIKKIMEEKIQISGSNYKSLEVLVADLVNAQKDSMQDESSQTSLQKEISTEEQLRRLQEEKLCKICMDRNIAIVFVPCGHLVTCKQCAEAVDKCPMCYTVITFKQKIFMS

For the molecule `C=CCNC(=O)[C@H]1[C@@H]2C(=O)O[C@@H](c3ccccc3)[C@@H](c3ccccc3)N2[C@@H](c2ccccc2OCCO)[C@]12C(=O)N(C(=O)OCCOC)c1ccc(C#CCCO)cc12`, the z-score in [1] was 0.674; in test [2], -0.123; in [3], -2.04; in test [4], -1.42; in [5] it was 0.534; in test [6], 0.825 (inactive). Also, the z-score in test [7] is -0.847; in test [8], -0.665; in test [9] it was 0.659 (inactive); in [10] it was -0.156; in [11], 0.799 (inactive); in test [12] it was 0.287 (inactive). The z-score in [14] was 1.57 (inactive); in [15] it was 0.488 (inactive); in test [16], 0.985 (inactive); in [17] it was -0.0311. Further, the composite z-score was -0.409 (inactive) in test [13], 0.355 in test [18], 0.58 (inactive) in test [19] and 0.507 in the test on XIP peptide (Xip251-270).

Take `CC(C)(C)OC(=O)CC[C@@]12N=C(c3ccc(OCCCO)cc3)O[C@@H]1c1ccccc1CN(Cc1ccccc1)C2=O`: the z-score in [1] was 1.52; in test [2] it was -1.46; in test [3], -3.12; in [4] it was -4.06; in test [5], 0.528; in [6] it was 0.547 (inactive). In addition, the z-score is -1.2 in [7]; -1.07 in test [8]; -0.624 (inactive) in test [9]; -0.232 in [10]; 1.13 (inactive) in test [11]; -3.4 (inactive) in [12]. In addition, the z-score in [14] was 3.15 (inactive); in test [15], 1.21 (inactive); in test [16], 0.199 (inactive); in test [17] it was -2.12. For the same molecule, the composite z-score in [13] is 0.714 (inactive); in test [18] it was 0.286; in test [19], -0.127 (inactive); with XIP peptide (Xip251-270), 0.687.

With `COCCOC(=O)N1C(=O)[C@@]2(c3cc(C#CC4(O)CCCCCC4)ccc31)[C@H](c1ccc(O)cc1)N1[C@H](c3ccccc3)[C@H](c3ccccc3)OC(=O)[C@H]1[C@@H]2C(N)=O`, the z-score was 1.46 in [1]; 0.638 in test [2]; -2.22 in test [3]; -4.23 in test [4]; -1.6 in test [5]; -0.385 (inactive) in test [6]. Further, the z-score was -0.735 in test [7]; 0.246 in test [8]; 0.928 (inactive) in [9]; 0.228 in [10]; -1.38 (inactive) in test [11]; 0.951 (inactive) in test [12]. The z-score is -0.95 (inactive) in [14], 0.158 (inactive) in test [15], 0.155 (inactive) in test [16] and 0.778 in test [17]. The composite z-score in [13] was 0.194 (inactive); in test [18], 0.166; in test [19] it was 1.84 (inactive); in the test on XIP peptide (Xip251-270), 0.821.

`O=C1N(CCS(=O)(=O)c2ccccc2)Cc2ccccc2[C@@H]2OC(c3ccc(OCCCO)cc3)=N[C@]12Cc1ccccc1`: the z-score was 2.11 in test [1]; 0.288 in [2]; -0.0623 in test [3]; -0.222 in test [4]; 0.194 in [5]; 0.401 (inactive) in [6]. In addition, the z-score in [7] was -1.11; in test [8], -0.693; in test [9] it was -0.77 (inactive); in test [10], 0.309; in test [11], 1.72 (inactive); in test [12] it was -0.739 (inactive). The z-score in [14] is 4.1 (inactive); in test [15], 2.25 (inactive); in test [16], 1.05 (inactive); in [17] it was -0.384. Moreover, the composite z-score in [13] was 0.913 (inactive); in test [18], -0.121; in test [19] it was 1.73 (inactive); in the test with XIP peptide (Xip251-270) it was 0.927.

These data come from PubChem BioAssay.
